Experimental data as given in PubChem BioAssay (EPA / NIEHS).
Active and inactive are the calls of the source. How the source made its calls: active means hit-call score of the fitted dose curve at least 0.9, where 1 is the maximum; inactive means score below 0.9.

Key:
[1] = ATG_GLI_CIS: Attagene CIS-FACTORIAL HepG2 Assay for human Zinc Finger Protein GLI1 (AID 2282945); conditions: HepG2, Attagene cis-factorial reporter mRNA, GLI element; actives raise or lower the signal
Procedure, shortened: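 Transiently transfected HepG2 cells report endogenous transcription factor activity via cis-element-driven reporter units. After 24 h compound exposure, reporter mRNA was measured by RT-PCR with capillary electrophoresis; bidirectional fitting against DMSO baseline.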

[2] = ATG_GRE_CIS: Attagene CIS-FACTORIAL HepG2 Assay for human Glucocorticoid Response Elements (GRE) (AID 2282947); conditions: HepG2 GRE cis-reporter, Attagene multiplex mRNA; actives raise or lower the signal
Procedure, shortened: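 Read-out: fluorescent reporter-transcript fragments separated by capillary electrophoresis after RT-PCR. Transiently transfected HepG2 cells carrying cis-element-driven reporter units were dosed for 24 h; gain or loss of signal fitted against DMSO control.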

[3] = ATG_ISRE_CIS: Attagene CIS-FACTORIAL HepG2 Assay for human Interferon Regulatory Factor 1 (IRF1) binding to an Interferon-Stimulated Response Element (ISRE) (AID 2282948); conditions: HepG2 ISRE cis-reporter (Attagene), mRNA transcription readout; actives raise or lower the signal
Procedure, shortened: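 Uses HepG2 liver cells transfected with cis-regulated reporters and measures mRNA 24 h post-dosing through RT-PCR, primer-extension labelling and capillary electrophoresis, with DMSO as negative control.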

[4] = ATG_M_32_CIS: Attagene CIS-FACTORIAL HepG2 Assay for M32 Transcription Factor (Internal Marker) (AID 2282949); conditions: HepG2 Attagene cis-factorial M32 reporter, mRNA; actives raise or lower the signal;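 further: background control marker of the multiplexed CIS panel rather than a real target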
Procedure, shortened: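 Transient MRTU transfection of HepG2; 24 h compound treatment; TriZol RNA, oligo(dT) RT, reporter PCR, 6-FAM primer extension, HpaI cut, CE. Gain/loss of signal vs DMSO.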

[5] = ATG_M_06_CIS: Attagene CIS-FACTORIAL HepG2 Assay for M06 Transcription Factor (Internal Marker) (AID 2282950); conditions: HepG2 Attagene CIS-FACTORIAL M06 internal marker reporter; actives raise or lower the signal
Procedure, shortened: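 Steps: transfect HepG2 with multiplexed cis-element reporter constructs; dose chemical 24 h; extract RNA with DNase treatment; reverse-transcribe, PCR-amplify, 6-FAM label, HpaI digest; separate fragments by capillary electrophoresis. Activity fitted both directions versus DMSO.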

[6] = biological target: Hypoxia-inducible factor 1-alpha (Homo sapiens) (UniProt Q16665); test: ATG_HIF1a_CIS: Attagene CIS-FACTORIAL HepG2 Assay for human Hypoxia Inducible Factor 1 (HIF1A) (AID 2282951); conditions: HepG2 Attagene cis-factorial HIF1a reporter transcription; actives raise or lower the signal
Chain of Hypoxia-inducible factor 1-alpha (Homo sapiens) (Q16665 whole entry, looked up, the tested form may be a part): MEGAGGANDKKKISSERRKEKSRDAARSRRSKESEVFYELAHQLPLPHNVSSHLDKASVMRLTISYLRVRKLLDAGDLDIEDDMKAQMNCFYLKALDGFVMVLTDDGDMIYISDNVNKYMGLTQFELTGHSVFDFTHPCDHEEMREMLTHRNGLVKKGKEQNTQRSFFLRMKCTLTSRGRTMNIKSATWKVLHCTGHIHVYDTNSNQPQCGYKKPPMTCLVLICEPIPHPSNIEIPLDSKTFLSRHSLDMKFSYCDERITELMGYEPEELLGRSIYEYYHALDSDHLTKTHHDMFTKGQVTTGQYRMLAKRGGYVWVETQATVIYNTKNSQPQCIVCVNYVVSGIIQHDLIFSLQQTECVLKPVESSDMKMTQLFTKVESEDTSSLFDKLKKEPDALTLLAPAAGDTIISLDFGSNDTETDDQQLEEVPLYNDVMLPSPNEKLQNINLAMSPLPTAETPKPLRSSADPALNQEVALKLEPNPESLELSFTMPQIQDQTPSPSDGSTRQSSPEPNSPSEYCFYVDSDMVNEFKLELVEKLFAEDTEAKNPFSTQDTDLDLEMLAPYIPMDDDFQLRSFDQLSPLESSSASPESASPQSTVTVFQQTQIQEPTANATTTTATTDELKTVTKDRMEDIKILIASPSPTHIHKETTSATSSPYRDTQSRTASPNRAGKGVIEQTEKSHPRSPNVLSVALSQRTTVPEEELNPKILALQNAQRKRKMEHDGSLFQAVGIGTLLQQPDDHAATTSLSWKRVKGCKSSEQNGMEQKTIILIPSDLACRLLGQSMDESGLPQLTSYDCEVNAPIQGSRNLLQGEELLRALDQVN
Procedure, shortened: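 Transient MRTU transfection of human HepG2 liver cells, 24 h compound treatment, then total RNA isolation, oligo(dT) reverse transcription, PCR amplification, fluorescent labelling and capillary electrophoresis of reporter fragments. Gain or loss relative to DMSO.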

[7] = biological target: Hepatocyte nuclear factor 6 (Homo sapiens) (UniProt Q9UBC0); test: ATG_HNF6_CIS: Attagene CIS-FACTORIAL HepG2 Assay for human Hepatocyte Nuclear Factor 6 (HNF6) (AID 2282952); conditions: HepG2 Attagene cis-factorial HNF6 reporter transcription; actives raise or lower the signal
Chain of Hepatocyte nuclear factor 6 (Homo sapiens) (Q9UBC0 whole entry, looked up): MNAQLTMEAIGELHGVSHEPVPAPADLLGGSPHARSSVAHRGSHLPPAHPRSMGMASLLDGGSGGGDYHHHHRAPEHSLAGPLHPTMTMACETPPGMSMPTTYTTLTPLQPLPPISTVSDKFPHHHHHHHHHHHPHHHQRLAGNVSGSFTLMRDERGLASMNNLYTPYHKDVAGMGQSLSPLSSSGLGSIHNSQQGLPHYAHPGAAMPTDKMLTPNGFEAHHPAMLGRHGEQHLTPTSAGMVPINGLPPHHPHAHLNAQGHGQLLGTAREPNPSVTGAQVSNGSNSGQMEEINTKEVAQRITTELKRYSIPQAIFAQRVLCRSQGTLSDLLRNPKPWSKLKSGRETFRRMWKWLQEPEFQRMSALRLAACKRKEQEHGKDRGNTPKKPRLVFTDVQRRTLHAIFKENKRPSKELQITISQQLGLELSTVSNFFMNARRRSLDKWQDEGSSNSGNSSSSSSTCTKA
Procedure, shortened: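 Activity values derive from bidirectional fitting against DMSO of reporter mRNA levels, measured by capillary electrophoresis of labelled RT-PCR products from HepG2 cells exposed 24 h.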

[8] = biological target: Heat shock factor protein 1 (Homo sapiens) (UniProt Q00613); test: ATG_HSE_CIS: Attagene CIS-FACTORIAL HepG2 Assay for human Heat Shock Transcription Factor 1 (HSE) (AID 2282953); conditions: HepG2 HSE cis-reporter, Attagene RNA transcription; actives raise or lower the signal
Chain of Heat shock factor protein 1 (Homo sapiens) (Q00613 whole entry, looked up, the tested form may be a part): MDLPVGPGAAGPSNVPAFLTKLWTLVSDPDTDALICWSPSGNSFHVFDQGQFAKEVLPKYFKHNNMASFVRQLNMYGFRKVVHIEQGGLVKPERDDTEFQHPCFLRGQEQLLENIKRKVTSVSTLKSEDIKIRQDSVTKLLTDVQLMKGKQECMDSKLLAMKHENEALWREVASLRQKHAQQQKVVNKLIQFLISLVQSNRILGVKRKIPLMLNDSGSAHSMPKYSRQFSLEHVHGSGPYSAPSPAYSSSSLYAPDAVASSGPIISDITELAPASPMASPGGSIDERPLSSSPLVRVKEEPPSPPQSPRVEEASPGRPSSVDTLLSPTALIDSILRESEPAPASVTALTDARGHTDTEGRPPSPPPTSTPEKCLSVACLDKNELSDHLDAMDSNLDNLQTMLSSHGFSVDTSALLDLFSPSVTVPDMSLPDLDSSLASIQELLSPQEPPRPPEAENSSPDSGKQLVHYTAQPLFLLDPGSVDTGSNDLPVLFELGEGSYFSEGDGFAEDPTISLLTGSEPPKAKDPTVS
Procedure, shortened: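 Cells were transfected with cis-element-driven reporter constructs, dosed for 24 h, then total RNA was reverse-transcribed and reporter cDNA amplified, FAM-labelled and digested with HpaI. Fragments were resolved by capillary electrophoresis; gain or loss was fitted against DMSO.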

[9] = ATG_MRE_CIS: Attagene CIS-FACTORIAL HepG2 Assay for human Metal Responsive Element (MRE) (AID 2282954); conditions: HepG2 MRE cis-reporter transcription, Attagene multiplex; actives raise or lower the signal
Procedure, shortened: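 RT-PCR/capillary electrophoresis readout of reporter mRNA, 24 h post-dosing, in HepG2 cells transfected with multiplexed cis-regulated reporter constructs. Gain or loss of signal fitted bidirectionally against DMSO baseline.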

[10] = biological target: Paired box protein Pax-6 (Homo sapiens) (UniProt P26367); test: ATG_Pax6_CIS: Attagene CIS-FACTORIAL HepG2 Assay for human Paired Box 6 (PAX6) (AID 2282956); conditions: HepG2 CIS-FACTORIAL PAX6 reporter transcription, RNA readout; actives raise or lower the signal
Chain of Paired box protein Pax-6 (Homo sapiens) (P26367 whole entry, looked up): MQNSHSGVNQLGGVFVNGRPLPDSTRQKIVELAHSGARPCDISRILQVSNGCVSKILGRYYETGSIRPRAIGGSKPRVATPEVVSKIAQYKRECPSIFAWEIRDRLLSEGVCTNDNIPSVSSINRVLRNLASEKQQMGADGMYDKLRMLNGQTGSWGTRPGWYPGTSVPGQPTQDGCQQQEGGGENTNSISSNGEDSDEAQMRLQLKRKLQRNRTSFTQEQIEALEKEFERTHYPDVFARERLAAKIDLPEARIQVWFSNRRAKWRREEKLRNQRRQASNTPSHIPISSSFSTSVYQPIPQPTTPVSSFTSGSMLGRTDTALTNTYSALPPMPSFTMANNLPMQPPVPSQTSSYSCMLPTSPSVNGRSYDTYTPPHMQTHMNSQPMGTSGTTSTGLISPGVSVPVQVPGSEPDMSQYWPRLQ
Procedure, shortened: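 DMSO-referenced bidirectional fits of reporter mRNA fluorescence; HepG2 with transient cis-promoter MRTUs, 24 h post-dose, RT-PCR plus capillary electrophoresis detection.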

[11] = ATG_PXRE_CIS: Attagene CIS-FACTORIAL HepG2 Assay for human Pregnane X Receptor Element (PXRE) (AID 2282957); conditions: HepG2 Attagene CIS-FACTORIAL PXRE reporter, mRNA; actives raise or lower the signal
Procedure, shortened: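 Fluorescent capillary electrophoresis of amplified reporter cDNA gave the signal, collected 24 h after dosing HepG2 cells that held transfected cis-element reporter constructs.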

[12] = ATG_PPRE_CIS: Attagene CIS-FACTORIAL HepG2 Assay for human Peroxisome Proliferator-activated Response Element (PPRE) (AID 2282958); conditions: HepG2 PPRE cis-element reporter, Attagene transcription factor profiling; actives raise or lower the signal
Procedure, shortened: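 HepG2, transient MRTU transfection (cis promoter elements, endogenous TFs). 24 h dosing. RNA → oligo(dT) RT → PCR → 6-FAM primer extension → HpaI digest → CE. Bidirectional fit vs DMSO.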

[13] = ATG_RORE_CIS: Attagene CIS-FACTORIAL HepG2 Assay for human RAR-related Orphan Receptor Element (RORE) (AID 2282959); conditions: HepG2 Attagene cis-factorial RORE reporter, mRNA; actives raise or lower the signal
Procedure, shortened: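 Transient MRTU transfection of human HepG2 liver cells (FuGene 6); 24 h compound exposure; TriZol RNA, oligo(dT) RT, PCR, FAM labeling, HpaI cut, CE fragment analysis. DMSO = negative control/baseline.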

[14] = biological target: Transcription factor Sp1 (Homo sapiens) (UniProt P08047); test: ATG_Sp1_CIS: Attagene CIS-FACTORIAL HepG2 Assay for human Specificity Protein 1 (Sp1) (AID 2282961); conditions: HepG2 Sp1 cis-reporter transcription, actives raise or lower the signal
Chain of Transcription factor Sp1 (Homo sapiens) (P08047 whole entry, looked up): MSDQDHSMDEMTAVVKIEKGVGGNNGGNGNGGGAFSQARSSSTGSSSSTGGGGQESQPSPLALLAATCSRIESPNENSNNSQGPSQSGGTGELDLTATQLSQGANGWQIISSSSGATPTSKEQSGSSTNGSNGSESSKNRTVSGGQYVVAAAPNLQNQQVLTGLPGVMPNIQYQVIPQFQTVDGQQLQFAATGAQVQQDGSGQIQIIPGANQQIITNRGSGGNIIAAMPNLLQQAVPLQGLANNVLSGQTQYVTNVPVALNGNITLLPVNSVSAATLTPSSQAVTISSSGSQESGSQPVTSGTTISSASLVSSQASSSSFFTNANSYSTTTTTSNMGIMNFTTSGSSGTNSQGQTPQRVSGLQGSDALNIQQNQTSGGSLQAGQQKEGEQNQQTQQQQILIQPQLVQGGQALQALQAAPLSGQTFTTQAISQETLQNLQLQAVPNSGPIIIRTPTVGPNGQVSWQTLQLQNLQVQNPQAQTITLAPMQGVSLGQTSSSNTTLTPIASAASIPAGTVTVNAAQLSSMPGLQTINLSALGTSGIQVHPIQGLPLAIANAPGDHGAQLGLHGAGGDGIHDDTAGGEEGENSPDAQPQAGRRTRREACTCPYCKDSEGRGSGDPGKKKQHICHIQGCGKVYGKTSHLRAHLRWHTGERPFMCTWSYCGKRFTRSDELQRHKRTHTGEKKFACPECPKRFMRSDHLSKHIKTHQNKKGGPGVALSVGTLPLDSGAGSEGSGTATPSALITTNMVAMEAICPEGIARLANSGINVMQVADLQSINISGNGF
Procedure, shortened: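 Transient MRTU-transfected HepG2, 24 h compound exposure. Total RNA → oligo(dT) RT → PCR of reporter → 6-FAM primer extension → HpaI digest → CE. Endpoint fitted both directions vs DMSO.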

[15] = ATG_SREBP_CIS: Attagene CIS-FACTORIAL HepG2 Assay for human Sterol Regulatory Element Binding (SREBP) (AID 2282962); conditions: HepG2 Attagene cis-factorial SREBP reporter, mRNA; actives raise or lower the signal
Procedure, shortened: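 In this cis-format assay, HepG2 liver cells express reporters controlled by promoter elements responsive to native transcription factors. Exposure lasts 24 h; reporter mRNA fluorescence from capillary electrophoresis gives the signal, fitted bidirectionally against DMSO.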

[16] = biological target: Signal transducer and activator of transcription 3 (Homo sapiens) (UniProt P40763); test: ATG_STAT3_CIS: Attagene CIS-FACTORIAL HepG2 Assay for human Signal Transducer and Activator of Transcription 3 (STAT3) (AID 2282963); conditions: HepG2, Attagene cis-factorial STAT3 reporter transcription; actives raise or lower the signal
Chain of Signal transducer and activator of transcription 3 (Homo sapiens) (P40763 whole entry, looked up, the tested form may be a part): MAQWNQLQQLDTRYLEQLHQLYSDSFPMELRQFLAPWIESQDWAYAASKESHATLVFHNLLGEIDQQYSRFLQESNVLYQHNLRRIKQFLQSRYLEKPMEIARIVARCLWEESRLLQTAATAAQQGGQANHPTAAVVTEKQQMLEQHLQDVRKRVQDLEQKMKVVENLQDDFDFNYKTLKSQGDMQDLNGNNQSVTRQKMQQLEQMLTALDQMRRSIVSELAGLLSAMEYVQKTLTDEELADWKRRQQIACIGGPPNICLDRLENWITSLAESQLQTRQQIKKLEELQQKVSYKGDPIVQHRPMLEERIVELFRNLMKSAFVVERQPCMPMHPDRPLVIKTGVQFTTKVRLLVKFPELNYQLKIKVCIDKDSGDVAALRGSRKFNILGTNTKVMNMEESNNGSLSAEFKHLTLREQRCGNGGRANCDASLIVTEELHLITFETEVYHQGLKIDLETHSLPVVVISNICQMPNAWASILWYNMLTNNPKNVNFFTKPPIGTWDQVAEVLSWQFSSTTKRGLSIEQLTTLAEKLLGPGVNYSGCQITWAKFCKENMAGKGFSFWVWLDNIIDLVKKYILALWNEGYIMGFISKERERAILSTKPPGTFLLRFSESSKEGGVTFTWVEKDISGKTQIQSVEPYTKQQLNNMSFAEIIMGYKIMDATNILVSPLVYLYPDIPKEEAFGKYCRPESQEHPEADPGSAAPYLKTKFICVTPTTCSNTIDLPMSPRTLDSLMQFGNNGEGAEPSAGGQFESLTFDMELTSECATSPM
Procedure, shortened: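 Readout: fluorescent reporter mRNA fragments resolved by capillary electrophoresis. Setup: HepG2 transfected with MRTUs reporting endogenous transcription-factor activity, dosed 24 h. Gain or loss of signal fitted bidirectionally against DMSO control.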

[17] = ATG_TA_CIS: Attagene CIS-FACTORIAL HepG2 Assay for human TA Basal Promoter (AID 2282964); conditions: HepG2 Attagene CIS-factorial TA basal promoter reporter; actives raise or lower the signal
Procedure, shortened: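 Steps: transfect HepG2 with MRTUs; dose 24 h; isolate RNA, DNase-treat, reverse-transcribe; PCR and FAM-label reporter cDNA; digest with HpaI 2h at 37 C; run capillary electrophoresis. Activity fitted both directions against DMSO.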

[18] = ATG_Sox_CIS: Attagene CIS-FACTORIAL HepG2 Assay for human SRY-box transcription factor (SOX) (AID 2282960); conditions: HepG2 Attagene cis-factorial SOX reporter, mRNA; actives raise or lower the signal
Procedure, shortened: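 Endogenous factor activity in human liver HepG2 cells carrying transfected cis-regulated reporter units. RNA taken 24 h post-dose, reverse-transcribed, PCR-amplified and sized by capillary electrophoresis. Gain or loss of signal fitted relative to DMSO.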

[19] = ATG_PBREM_CIS: Attagene CIS-FACTORIAL HepG2 Assay for human Phenobarbital-responsive Enhancer Module (PBREM) (AID 2282955); conditions: HepG2 PBREM cis-reporter, Attagene multiplexed transcription; actives raise or lower the signal
Procedure, shortened: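 Endogenous transcription factors in human liver HepG2 cells drive a PBREM cis-element reporter, whose transcript level after 24 h treatment is quantified by RT-PCR with capillary electrophoresis; activity fitted in both directions against DMSO.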

Row | SMILES | outcome [1] | outcome [2] | outcome [3] | outcome [4] | outcome [5] | outcome [6] | outcome [7] | outcome [8] | outcome [9] | outcome [10] | AC50 [11] | outcome [12] | outcome [13] | outcome [14] | outcome [15] | outcome [16] | outcome [17] | outcome [11] | outcome [18] | outcome [19]
1 | O=C(O)C1=NN(c2ccc(S(=O)(=O)O)cc2)C(=O)C1 | inactive | inactive | inactive | inactive | inactive | inactive | inactive | inactive | inactive | inactive | 45.8 µM (active) | inactive | inactive | inactive | inactive | inactive | inactive | – | – | –
2 | OCCCO | inactive | inactive | inactive | inactive | inactive | inactive | inactive | inactive | inactive | inactive | – | inactive | – | inactive | inactive | – | inactive | inactive | inactive | –
3 | CCC(=O)OC/C=C(\C)CCC=C(C)C | inactive | inactive | inactive | inactive | inactive | inactive | inactive | inactive | inactive | inactive | 44 µM (active) | inactive | – | inactive | inactive | inactive | inactive | – | inactive | –
4 | OC[C@H]1O[C@@H](O[C@H]2[C@H](O)[C@@H](O)[C@H](O)O[C@@H]2CO)[C@H](O)[C@@H](O)[C@H]1O | inactive | inactive | inactive | inactive | inactive | inactive | inactive | inactive | inactive | inactive | – | – | – | inactive | inactive | inactive | inactive | inactive | inactive | inactive
5 | CC/C=C\C#N | inactive | inactive | inactive | inactive | inactive | inactive | inactive | inactive | inactive | inactive | – | – | inactive | inactive | inactive | inactive | inactive | inactive | inactive | inactive
6 | O=C1OC2(c3ccc(O)cc3Oc3cc(O)ccc32)c2ccccc21 | inactive | inactive | inactive | inactive | inactive | inactive | inactive | inactive | inactive | inactive | 0.741 µM (active) | inactive | inactive | inactive | inactive | – | inactive | – | – | –
7 | O=C(C=Cc1ccccc1)OCCCc1ccccc1 | inactive | inactive | inactive | inactive | inactive | inactive | inactive | inactive | inactive | inactive | 19.9 µM (active) | – | – | inactive | inactive | – | inactive | – | inactive | inactive
8 | CC(CCO)CC(C)(C)C (stereo not drawn) | inactive | inactive | inactive | inactive | inactive | inactive | inactive | inactive | inactive | inactive | – | – | inactive | inactive | – | inactive | inactive | inactive | inactive | –
